The text below walks through data of PubChem BioAssay AID602124 (The Scripps Research Institute Molecular Screening Center, 2011).

Hit rate of the full screen: of about 1,300 compounds, about 630 (48%) were called active. The set was probably picked from earlier hits. The list is a sample of the results. Unmarked numbers belong to inactive results. Rule as the data show it: active = inhibition above about 6.5%; inactive = the rest.

The test deals with Tyrosine-protein kinase ABL1 (Homo sapiens) + Ras and Rab interactor 1 (Homo sapiens) (UniProt P00519+Q13671). Nature of the test: disruptors of human Abl and Rin1 association – biochemical, TR-FRET, confirmation (AID 602124). The note with it: TR-FRET Rin1-Abl binding, purified proteins; at 7.35 µM; active compounds read high. On the technique in general: Time-resolved FRET reads energy transfer from a long-lived donor to a nearby acceptor.
Tyrosine-protein kinase ABL1 (Homo sapiens) + Ras and Rab interactor 1 (Homo sapiens), sequence (P00519 whole entry, looked up): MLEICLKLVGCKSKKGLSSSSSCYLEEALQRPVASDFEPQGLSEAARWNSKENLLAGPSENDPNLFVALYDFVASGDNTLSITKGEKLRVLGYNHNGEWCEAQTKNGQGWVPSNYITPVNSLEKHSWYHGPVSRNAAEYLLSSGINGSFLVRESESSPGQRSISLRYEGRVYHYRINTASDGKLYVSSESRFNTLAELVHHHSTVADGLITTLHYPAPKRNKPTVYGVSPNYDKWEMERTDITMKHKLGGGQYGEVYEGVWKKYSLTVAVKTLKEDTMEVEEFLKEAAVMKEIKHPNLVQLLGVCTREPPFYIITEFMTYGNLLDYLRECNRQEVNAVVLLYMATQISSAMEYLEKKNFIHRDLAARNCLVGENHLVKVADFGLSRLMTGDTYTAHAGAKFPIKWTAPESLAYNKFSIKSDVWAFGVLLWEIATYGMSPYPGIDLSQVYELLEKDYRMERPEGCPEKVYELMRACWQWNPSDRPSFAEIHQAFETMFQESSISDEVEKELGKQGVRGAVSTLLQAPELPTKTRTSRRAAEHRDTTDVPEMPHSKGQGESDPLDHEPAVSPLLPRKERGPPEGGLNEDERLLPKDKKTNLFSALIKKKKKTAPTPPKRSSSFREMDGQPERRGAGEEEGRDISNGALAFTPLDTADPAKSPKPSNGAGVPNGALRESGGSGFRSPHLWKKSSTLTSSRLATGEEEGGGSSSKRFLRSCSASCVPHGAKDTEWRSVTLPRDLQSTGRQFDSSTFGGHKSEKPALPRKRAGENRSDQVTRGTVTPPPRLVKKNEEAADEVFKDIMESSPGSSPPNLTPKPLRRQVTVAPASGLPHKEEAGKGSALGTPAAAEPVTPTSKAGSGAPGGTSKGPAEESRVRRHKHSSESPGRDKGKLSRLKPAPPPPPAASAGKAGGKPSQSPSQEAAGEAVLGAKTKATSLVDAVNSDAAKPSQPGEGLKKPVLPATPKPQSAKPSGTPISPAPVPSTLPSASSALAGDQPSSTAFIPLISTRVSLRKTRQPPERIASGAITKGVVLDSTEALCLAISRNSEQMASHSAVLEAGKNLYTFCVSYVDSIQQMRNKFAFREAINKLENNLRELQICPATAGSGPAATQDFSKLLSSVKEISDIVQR
Tyrosine-protein kinase ABL1 (Homo sapiens) + Ras and Rab interactor 1 (Homo sapiens), sequence (Q13671 whole entry, looked up): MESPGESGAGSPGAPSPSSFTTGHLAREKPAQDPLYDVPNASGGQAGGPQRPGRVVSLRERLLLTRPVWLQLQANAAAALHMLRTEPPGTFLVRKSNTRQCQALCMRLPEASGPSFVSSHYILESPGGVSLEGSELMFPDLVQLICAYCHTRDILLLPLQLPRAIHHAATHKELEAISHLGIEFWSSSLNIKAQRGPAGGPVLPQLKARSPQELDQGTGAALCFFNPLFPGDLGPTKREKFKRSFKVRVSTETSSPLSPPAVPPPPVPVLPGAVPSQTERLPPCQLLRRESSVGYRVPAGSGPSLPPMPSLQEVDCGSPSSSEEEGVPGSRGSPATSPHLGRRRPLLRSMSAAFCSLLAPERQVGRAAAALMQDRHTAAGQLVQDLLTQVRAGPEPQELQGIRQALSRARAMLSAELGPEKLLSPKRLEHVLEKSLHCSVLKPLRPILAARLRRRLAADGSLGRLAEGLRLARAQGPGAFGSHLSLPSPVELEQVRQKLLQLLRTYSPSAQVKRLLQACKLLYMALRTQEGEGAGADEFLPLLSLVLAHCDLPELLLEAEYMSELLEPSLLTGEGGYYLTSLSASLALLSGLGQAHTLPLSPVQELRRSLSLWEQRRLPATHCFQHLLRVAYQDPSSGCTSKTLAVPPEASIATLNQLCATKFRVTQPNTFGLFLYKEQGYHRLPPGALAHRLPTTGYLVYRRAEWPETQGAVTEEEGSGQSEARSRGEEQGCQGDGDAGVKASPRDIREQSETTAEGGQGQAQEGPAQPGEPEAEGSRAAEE
For orientation: inhibition means the relative decrease from the control value, in per cent. On to `Cc1ccc(C(NC(=O)C2CCN(CCOc3ccc(Cl)cc3Cl)CC2)c2ccccn2)cc1` (stereo unspecified), for which the inhibition is 0.23%.
For `Cc1c(CC(=O)N2CCN(C(=O)C3COc4ccccc4O3)CC2)c(=O)oc2c(O)c(O)ccc12` (stereo unspecified) the value was 8.45% (active); for `C#CCOCCOCCOCCNc1nc(N2CCN(C(=O)C(Cc3ccc(O)cc3)n3cc(C(N)CC(C)C)nn3)CC2)nc(N2CCN(C(=O)C(Cc3ccc(O)cc3)n3cc(C(N)C(C)CC)nn3)CC2)n1` (stereo unspecified), 13.9% (active); for `CCOC(=O)N1CCN(C(=O)C2CCCN(c3ncnc4c3sc3cccc(F)c34)C2)CC1` (stereo unspecified), 9.09% (active).
For `O=C(NNc1c2ccccc2nc2ccccc12)c1cc2ccccc2cc1O` the value was 1.57%.
As to `Cc1nn(-c2ncc(C(F)(F)F)cc2Cl)c(=O)n1-c1ccccc1`, the inhibition was -0.89%.
For `CN(C)c1ccc(N/C=C/C(=O)C(F)(F)F)cc1` the value was -4.29%; for `CC(=O)NC(c1cccs1)c1cc(Br)c2cccnc2c1O` (stereo unspecified), 15.9% (active).
For `O=c1c2c(nc3n1CCCCC3)sc1c(O)cccc12` the value was 14.5% (active); for `COCCNC(=O)Nc1ccc2nc(-c3ccco3)c(-c3ccco3)nc2c1`, 5.72%; for `O=C(Nc1ccc(OC(F)(F)F)cc1)c1ccc2c(c1)no[n+]2[O-]`, -0.65%.
The same measure for `Oc1c(CN2CCN(c3ccc(F)cc3)CC2)cc(Cl)c2cccnc12`: -0.1%; for `C=C1c2c(Cl)ccc(O)c2C(O)=C2C(=O)[C@]3(O)C(O)=C(C(N)=O)C(=O)[C@@H](N(C)C)[C@@H]3[C@@H](O)C12` (stereo partly specified): 13.9% (active); for `Cc1cc2ccccc2n1CCNC(=O)COc1ccc2ccccc2c1`: 0.15%.
With `COC(=O)c1ccc(COC(=O)C2CCN(S(=O)(=O)c3c(Cl)cccc3Cl)CC2)o1`, the inhibition is 16.6% (active).
For `CCOc1ccc(S(=O)(=O)N2CCCCC2)cc1NC(=O)CN1CCCC1c1cccs1` (stereo unspecified) the value was 0.05%.
For `CCOc1ccc(-n2c(SCC(=O)NC3CCS(=O)(=O)C3)nnc2-c2cccnc2)cc1` (stereo unspecified) the value was 3.68%; for `CCCn1c(N)c(C(=O)CSc2nnc(-c3cccnc3)n2-c2ccc(C)cc2C)c(=O)[nH]c1=O`, 13.8% (active).
For `CCOc1ccc(CNC(=O)C2CCCN(c3nnc(C)c4c(C)n(-c5ccccc5)nc34)C2)cc1` (stereo unspecified) the value was 12.6% (active); for `COc1ccc(CNC(=O)c2cc(C(=O)C3CC3)c[nH]2)cc1`, 1.47%.
For the molecule `CC(C)CNS(=O)(=O)c1ccc(C(=O)Nc2ccc3c(c2)OCO3)cc1`, the inhibition was -0.58%.
The same measure for `CCOC(=O)N1CCN(C(=O)C2CCN(c3ncnc4c3sc3cccc(F)c34)CC2)CC1`: 28.5% (active); for `O=c1cc(CO)oc(CN2CCC(Cc3ccccc3)CC2)c1O`: -3.76%.
The same measure for `CC(OC(=O)c1ccccc1NCCO)C(=O)Nc1ccnn1C(C)C` (stereo unspecified): 53.2% (active); for `Cc1ccc(-n2c(SCC(=O)NCc3ccc4c(c3)OCO4)nnc2-c2cccnc2)c(C)c1`: 12.5% (active); for `Cc1ccccc1C(=O)N1CCC(C(=O)Nc2ccc(S(=O)(=O)N(C)C(C)C)cc2)CC1`: 9.43% (active).
The same measure for `Cc1ccccc1CN1C[C@@H]2C[C@@H](c3ccc4nsnc4c3)N3CCC[C@@]23C1=O`: 22% (active); for `CCc1cc2c(N3CCN(c4nnc(CC)s4)CC3)ncnc2s1`: 4.08%; for `Nc1cc(=O)c2[nH]cnc2[nH]1`: 18.1% (active).
`NC1=CC(=O)C(=O)c2cccnc21`: the inhibition was 19.5% (active).
For `COc1cc(C(=S)N2CCOCC2)ccc1O` the value was -2.83%.
